# Changes are numbered by the printed parent chain.
# Key:
# Assay in all cases: HT-SELEX; high values mean tight binding
# Conditions in all cases: protein: recombinant; vector His6-GST; dsDNA, one strand shown
# SALL4 ZFC4 WT (HT-SELEX) = molecular target: T1, SALL4 ZFC4 WT (HT-SELEX) (Mus musculus, UniProt Q8BX22 870-940)
# T1 sequence: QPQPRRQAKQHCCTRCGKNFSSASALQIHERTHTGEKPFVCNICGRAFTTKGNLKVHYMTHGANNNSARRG
# How it was run: (§1)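 DNA from a random library (1.5 µg in the first cycle, 200 ng afterwards) was incubated with purified recombinant mouse SALL4 zinc finger cluster 4, residues 870–940 (1 µg), for 10 min at room temperature in 100 µl buffer: 10 mM Tris–HCl pH 7.5, 50 mM NaCl, poly(dI-dC), DTT. Bound complexes were pulled down on Ni2+ beads, washed and PCR-amplified, and the selection was repeated for up to 6 cycles in triplicate. MiSeq reads were scanned for 6-mers, and binding signal is each canonical k-mer's read fraction as fold change over the initial random library.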
# [1] = molecular target: T2, SALL4 ZFC4 R900W (HT-SELEX) (Mus musculus, UniProt Q8BX22 870-940, R900W)
# T2 sequence: T1 sequence with R31W
# How it was run: as §1
# [2] = molecular target: T3, SALL4 ZFC4 G921D (HT-SELEX) (Mus musculus, UniProt Q8BX22 870-940, G921D)
# T3 sequence: T1 sequence with G52D
# How it was run: as §1
Sequence,binding signal (SALL4 ZFC4 WT (HT-SELEX)) [fold-change vs cycle 0],binding signal [1] [fold-change vs cycle 0],binding signal [2] [fold-change vs cycle 0]
GTTTCA,1.26 ± 0.0534,1.32 ± 0.0266,1.31 ± 0.0949
CACAGA,0.669 ± 0.0131,0.784 ± 0.0217,0.8476 ± 0.00739
AATGGG,0.774 ± 0.0508,0.854 ± 0.0662,0.883 ± 0.0427
CCCTAA,0.849 ± 0.0207,0.947 ± 0.00994,0.952 ± 0.0492
AAACGG,0.53 ± 0.0454,0.652 ± 0.023,0.713 ± 0.0232
ACTGAA,1.38 ± 0.0494,1.5 ± 0.11,1.39 ± 0.103
ACGACA,0.543 ± 0.0412,0.639 ± 0.0243,0.747 ± 0.0208
ACTATA,2.18 ± 0.121,1.98 ± 0.101,1.76 ± 0.177
CGTTAA,1.13 ± 0.0737,1.25 ± 0.0783,1.17 ± 0.0825
ATATAA,4.98 ± 0.592,2.65 ± 0.229,2.24 ± 0.302
TACTGA,1.38 ± 0.119,1.53 ± 0.139,1.42 ± 0.164
AGCACC,0.328 ± 0.0258,0.375 ± 0.0109,0.521 ± 0.0558
AAACTG,1.1 ± 0.0398,1.2 ± 0.0458,1.17 ± 0.0583
ATTAGG,1.38 ± 0.0909,1.48 ± 0.0913,1.4 ± 0.0983
ACTTAC,1.44 ± 0.0822,1.6 ± 0.106,1.47 ± 0.146
AAGACA,1.28 ± 0.0466,1.42 ± 0.0793,1.35 ± 0.0674
CTTTCA,1.3 ± 0.0524,1.47 ± 0.103,1.35 ± 0.102
ATGTTA,2.16 ± 0.126,2.08 ± 0.106,1.83 ± 0.212
ATAAAA,3.85 ± 0.323,2.43 ± 0.199,2.07 ± 0.279
GGTAAC,0.927 ± 0.0412,1.08 ± 0.0236,1.06 ± 0.0314
AACAGG,0.801 ± 0.0521,0.937 ± 0.0272,0.942 ± 0.0148

Sequence,binding signal (SALL4 ZFC4 WT (HT-SELEX)) [fold-change vs cycle 0],binding signal [1] [fold-change vs cycle 0],binding signal [2] [fold-change vs cycle 0]
ATATAT,5.74 ± 0.718,2.51 ± 0.217,2.2 ± 0.291
GAAGAC,0.8159 ± 0.00405,0.962 ± 0.00987,0.993 ± 0.0221
GGGAGA,0.48 ± 0.0185,0.566 ± 0.0484,0.638 ± 0.033
GATAGA,1.32 ± 0.045,1.46 ± 0.0749,1.38 ± 0.128
ATTTCC,1.33 ± 0.0842,1.28 ± 0.0652,1.25 ± 0.0764
CCATCC,0.48 ± 0.0325,0.541 ± 0.0313,0.633 ± 0.0281
TACCGA,0.689 ± 0.0125,0.749 ± 0.0345,0.837 ± 0.0299
GGTTTA,1.2 ± 0.0627,1.28 ± 0.0514,1.24 ± 0.0515
CTCTCC,0.497 ± 0.0273,0.603 ± 0.0441,0.672 ± 0.0341
ACACTG,0.743 ± 0.0572,0.877 ± 0.0574,0.908 ± 0.0148
AATATG,2.8 ± 0.213,1.83 ± 0.0804,1.66 ± 0.102
AGGTGA,0.887 ± 0.0607,0.987 ± 0.0758,1.04 ± 0.0735
CTGATA,1.39 ± 0.0802,1.44 ± 0.0817,1.36 ± 0.068
GACTCC,0.5 ± 0.00838,0.594 ± 0.00754,0.705 ± 0.0401
AATAGC,1 ± 0.0454,1.07 ± 0.0474,1.11 ± 0.00486
GGGAAA,0.693 ± 0.0334,0.767 ± 0.0294,0.812 ± 0.0285
CTCGAG,0.462 ± 0.0432,0.548 ± 0.0598,0.638 ± 0.046
AGAGAA,1.42 ± 0.0467,1.64 ± 0.0726,1.46 ± 0.11
CATATG,1.44 ± 0.156,1.37 ± 0.112,1.32 ± 0.0777
TGTACA,1.21 ± 0.0321,1.32 ± 0.00394,1.26 ± 0.0338
AAATCC,1.19 ± 0.0372,1.27 ± 0.0238,1.24 ± 0.0539

Sequence,binding signal (SALL4 ZFC4 WT (HT-SELEX)) [fold-change vs cycle 0],binding signal [1] [fold-change vs cycle 0],binding signal [2] [fold-change vs cycle 0]
AAAAGT,1.71 ± 0.0529,1.76 ± 0.0934,1.58 ± 0.113
AGACAT,1.29 ± 0.0778,1.45 ± 0.0615,1.37 ± 0.0528
ATTTAC,1.95 ± 0.0871,1.9 ± 0.0674,1.69 ± 0.111
AAGCTA,1.18 ± 0.0764,1.3 ± 0.0578,1.28 ± 0.0869
ATACCG,0.646 ± 0.0192,0.699 ± 0.038,0.799 ± 0.0271
CTAGAC,0.775 ± 0.0462,0.888 ± 0.0389,0.932 ± 0.00894
ACAATC,1.25 ± 0.051,1.38 ± 0.0687,1.36 ± 0.0869
CGTCTA,0.63 ± 0.0233,0.702 ± 0.0194,0.79 ± 0.0202
AATCAA,2.03 ± 0.0966,2 ± 0.106,1.81 ± 0.125
AACTAA,2.02 ± 0.0351,2.07 ± 0.133,1.82 ± 0.176
GAAGCC,0.311 ± 0.0191,0.3714 ± 0.00344,0.514 ± 0.0635
CGGTAA,0.676 ± 0.0195,0.74 ± 0.026,0.792 ± 0.0302
AAAGAA,1.95 ± 0.101,2.12 ± 0.151,1.8 ± 0.181
ATCTAA,2.02 ± 0.105,2.01 ± 0.101,1.83 ± 0.191
GATTTA,1.94 ± 0.0986,1.84 ± 0.0979,1.71 ± 0.128
AATGTC,1.08 ± 0.0855,1.21 ± 0.0715,1.22 ± 0.0672
GCTGAA,0.582 ± 0.0146,0.67 ± 0.0322,0.774 ± 0.0356
GTCCTA,0.764 ± 0.0287,0.905 ± 0.0413,0.9363 ± 0.00722
GAGACA,0.735 ± 0.0463,0.867 ± 0.0277,0.933 ± 0.0384
TATGCA,1.19 ± 0.0704,1.16 ± 0.0312,1.15 ± 0.0173
TAGGCA,0.578 ± 0.0216,0.648 ± 0.0255,0.751 ± 0.038

Sequence,binding signal (SALL4 ZFC4 WT (HT-SELEX)) [fold-change vs cycle 0],binding signal [1] [fold-change vs cycle 0],binding signal [2] [fold-change vs cycle 0]
ACCTTA,1.43 ± 0.0462,1.6 ± 0.0314,1.44 ± 0.0668
CAAAGC,0.565 ± 0.00649,0.654 ± 0.0334,0.761 ± 0.0246
ATAGTA,2.1 ± 0.131,2.08 ± 0.149,1.83 ± 0.209
GTTAAA,1.66 ± 0.0709,1.8 ± 0.123,1.61 ± 0.154
CAACCA,0.686 ± 0.0177,0.804 ± 0.0166,0.877 ± 0.0338
ACTACT,1.38 ± 0.0657,1.52 ± 0.107,1.43 ± 0.121
CTGAAG,0.866 ± 0.0297,1.01 ± 0.0356,1.03 ± 0.0122
GGGTTA,0.864 ± 0.0423,0.939 ± 0.0501,0.958 ± 0.0312
CGGAAA,0.548 ± 0.0301,0.591 ± 0.00691,0.694 ± 0.0765
AACTCT,1.39 ± 0.0293,1.52 ± 0.0171,1.47 ± 0.0843
ATTGCC,0.502 ± 0.0233,0.566 ± 0.0263,0.699 ± 0.0539
ACTTCT,1.44 ± 0.0317,1.64 ± 0.0808,1.45 ± 0.0874
ACGAAC,0.667 ± 0.0536,0.807 ± 0.0318,0.861 ± 0.0438
GACGGA,0.372 ± 0.0168,0.427 ± 0.0141,0.545 ± 0.0666
TAAAAA,3.23 ± 0.33,2.2 ± 0.213,1.92 ± 0.229
AGTTAA,1.95 ± 0.0954,2.13 ± 0.114,1.84 ± 0.201
ACACTA,1.26 ± 0.0187,1.3934 ± 0.0013,1.36 ± 0.0513
ATACAT,2.32 ± 0.0956,2.02 ± 0.0564,1.83 ± 0.109
GTACTA,1.24 ± 0.0382,1.37 ± 0.098,1.29 ± 0.0902
CGTGTC,0.335 ± 0.0147,0.407 ± 0.0314,0.545 ± 0.0369
ATGAGG,0.907 ± 0.0235,1.03 ± 0.0436,1.06 ± 0.0374

# Source: PMC9838217, “Structure of SALL4 zinc finger domain reveals link between AT-rich DNA binding and Okihiro syndrome”
